Source: PubChem BioAssay (National Center for Advancing Translational Sciences (NCATS))
GLP1R cytotox: qHTS of GLP-1 Receptor Inverse Agonists: Cytotox Screen | HEK293 cAMP-luciferase reporter cells, luminescence, 24 h | Potency, µM (series often up to 38.3 µM), for the others: at the highest dose activity change, negative = inhibition, hits mostly inhibitors | hit rate 0.13% among 410,000;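 further: loss of luciferase light is scored as toxicity; potency means the concentration at half of the fitted maximal effect; on the % scale 0 is the no-effect control and ±100 the full control effect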
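Step one: seed cells (200 cells/uL, DMEM with 10% Nu serum, 1% pen-strep). Step two: 12-hour incubation at 37 deg C. Step three: pin 23 nL compound, incubate 24 hr. Step four: add luciferase reagent, read luminescence 12 min later.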
D3 ag: qHTS of D3 Dopamine Receptor Agonist: qHTS; D(3) dopamine receptor (Homo sapiens), P35462; D3R DiscoveRx beta-arrestin cells, luminescence, 90 min; max activation, %; hit rate 0.58% among 410,000; in the data active means max activation above about 30%; further: 0% is about no effect
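Agonist mode: compounds and dopamine controls were applied to plated cells for 90 min at 37 degrees C after an overnight attachment at 1500 cells/well. Luminescent read-out followed 30 - 60 minutes at room temperature with DiscoveRx detection reagent.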
GLP1R inv ag: qHTS of GLP-1 Receptor Inverse Agonists (Inhibition Mode) | hit rate 1.6% among 410,000 | Glucagon-like peptide 1 receptor (Homo sapiens), P43220 | Potency, µM (highest dose often 38.3 µM), for inactives: top-dose activity change, negative = inhibition, most hits filed as inhibitors | HEK293 GLP-1R CRE-luciferase, luminescence, 24 h; GLP-1R form is constitutively active | AID 624417, 2012; further: potency means the concentration at half of the fitted maximal effect; on the % scale 0 is the no-effect control and ±100 the full control effect; nearly all actives have a fitted effect of over 55% in size
Target sequence (P43220 whole entry, looked up): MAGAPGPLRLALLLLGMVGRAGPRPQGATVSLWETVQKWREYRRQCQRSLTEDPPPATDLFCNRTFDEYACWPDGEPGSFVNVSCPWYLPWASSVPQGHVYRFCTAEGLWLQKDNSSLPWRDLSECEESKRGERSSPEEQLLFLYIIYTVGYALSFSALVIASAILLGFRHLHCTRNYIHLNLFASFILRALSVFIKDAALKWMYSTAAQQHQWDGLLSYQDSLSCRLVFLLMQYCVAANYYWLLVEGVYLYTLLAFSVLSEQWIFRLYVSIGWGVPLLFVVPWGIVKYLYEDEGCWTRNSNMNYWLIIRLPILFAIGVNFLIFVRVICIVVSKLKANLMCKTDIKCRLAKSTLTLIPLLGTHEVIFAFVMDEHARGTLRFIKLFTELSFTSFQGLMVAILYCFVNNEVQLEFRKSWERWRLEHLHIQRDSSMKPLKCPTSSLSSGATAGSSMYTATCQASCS
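GLP-1R inverse agonism mode: basal reporter luminescence in engineered HEK293 cells measured after one day of compound exposure at 37 deg C, with a 12 min room-temperature detection step.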
D3 antag: qHTS of D3 Dopamine Receptor Antagonist: qHTS. D3R cells, DiscoveRx beta-arrestin luminescence, antagonist mode; active compounds read low. max response, negative = inhibition, %. hit rate 2.5% among 360,000. AID 652054, 2013; in the data active means max response below about -50%; inconclusive means no clear call, values can overlap the other calls; further: on the % scale 0 is the no-effect control and ±100 the full control effect
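Cells plated overnight at 1500 cells/well, then exposed to library compounds with dopamine controls for 90 minutes at 37 degrees C. DiscoveRx reagent added for 30–60 minutes at room temperature; luminescence read, quantitative HTS format.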
GLP1R ag: qHTS of GLP-1 Receptor Agonists; Glucagon-like peptide 1 receptor (Homo sapiens), P43220; HEK293 GLP-1R CRE-luciferase, luminescence, 4-6 h; cells express a hypersensitive GLP-1R form; Potency, µM (series often up to 45.6 µM), inactives show at the highest dose activation, most hits filed as activators; hit rate 0.007% among 380,000; AID 624172, 2012; further: potency means the concentration at half of the fitted maximal effect; % of control where 0% means no effect
ClpP mod: qHTS Assay for Activators of ClpP. ATP-dependent Clp protease proteolytic subunit (Bacillus subtilis (strain 168)), P80244. purified B. subtilis ClpP, FRET peptide cleavage, 20 min. Potency, µM (top dose mostly 57.5 µM), inactives show at the highest dose activity change, negative = active. hit rate 1.9% among 340,000. AID 651965, 2013; active means well fitted falling curve with a large enough effect; inconclusive means small, poorly fitted or top-dose-only effect; inactive means no such curve, though single readings can be large or run the other way; further: potency means the concentration at half of the fitted maximal effect; the source files actives as falling curves though it sought activators and does not explain the sign; nearly all actives have a fitted effect of over 65% in size
Target sequence (P80244 whole entry, looked up): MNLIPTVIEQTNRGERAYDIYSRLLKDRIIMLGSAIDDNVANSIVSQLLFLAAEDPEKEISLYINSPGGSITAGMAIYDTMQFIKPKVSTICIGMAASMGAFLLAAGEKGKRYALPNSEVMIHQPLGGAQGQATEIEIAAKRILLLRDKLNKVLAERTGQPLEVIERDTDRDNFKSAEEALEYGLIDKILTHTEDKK
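ClpP 10 microg/mL final, pH 8 Tris/KCl buffer with BSA, glycerol, Tween-20; compound pinned in; FRET-FV substrate; RT 20 min; Ex320/Em430; ΔFRET vs ADEP 5.8 microM, DMSO, no enzyme.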
Active calls of the source: *; ? = inconclusive; · = no result shown; [ ] = dose if it differs, or a comment. In the library only some 5.7% were active in any assay of this set; here they are far more common. Unless noted, the call rests on the fitted dose curve; in most records, active means well fitted curve in the direction sought with a large enough effect; inconclusive means small, poorly fitted or top-dose-only effect, or another doubt; inactive means no such curve, though single readings can be large; an effect the other way counts as inactive or inconclusive.

SMILES | GLP1R cytotox | D3 ag | GLP1R inv ag | D3 antag | GLP1R ag | ClpP mod
CCOC(=O)C1(CCOc2ccccc2)CCN(Cc2cccc(OCCO)c2)CC1 | 3.4% | -11.9 | ? | -15.7 | 0.1% | -3.8%
O=C(CCC(=O)N/N=C/c1ccco1)N/N=C/c1ccco1 | 1.9% | 2.9 | 1.4% | 6.5 | 0.3% | -0.9%
COCCCn1c(=N)c(C(=O)NCc2cccnc2)cc2c(=O)n3cccc(C)c3nc21 | 212.4% | -0.2 | 8.0% | · | · | 4.3%
CCOc1ccccc1Nc1cc(C)c2cccc(C)c2n1 | -3.8% | 0.4 | ? | 53.6 | 27.5% | ·
O=C(Cc1ccc([N+](=O)[O-])cc1)N1CCN=C1SCc1ccccc1 | -3.9% | 2.2 | 3.1% | 2.7 | -4.7% | -2.6%
CCOC(=O)c1[nH]c2ccc(OC)cc2c1NC(C)=O | 3.1% | -6.4 | 3.0% | 0.0 | 18.7% | 25.1µM*
CCCc1cc(=O)n2[nH]c(C)c(-c3ccccc3)c2n1 | -19.7% | -1.9 | -24.0% | 0.0 | -13.0% | ?
Cc1ccc(-c2nnc(Nc3cccc(C(F)(F)F)c3)c3ccccc23)cc1S(=O)(=O)N1CCOCC1 | 10.7% | 0.2 | ? | · | · | ?
CCOC(=O)c1cc(-c2nnc(-c3ccc(Oc4ccccc4)cc3)o2)c(C)nc1C | 0.7% | 3.0 | -7.4% | 25.6 | -5.0% | 3.16µM*
CCCC(=NCCc1c(C)[nH]c2ccccc12)C1=C(O)CC(c2ccccc2)CC1=O (stereo not drawn) | ? | -7.6 | 2.51µM* | -17.2 | 5.6% | -3.6%
OCC1(Cc2cccc(Cl)c2)CCCN(Cc2ccc3cc(F)ccc3n2)C1 (stereo not drawn) | -4.3% | -12.4 | 12.6µM* | -13.3 | 19.2% | ·
CC(C)(C)c1nc(CN2CCCCC2)cc(CN2CCCCC2)c1O | ? | 2.2 | -28.2% | -72.1* | 8.0% | -4.9%
FC(F)(F)c1cccc(OCCN2CCN(Cc3ccccc3)CC2)c1 | -25.4% | -52.4 | ? | -82.4* | 0.7% | 1.9%
CC(C)(C)C1CCc2onc(C(=O)Nc3sc4c(c3C(N)=O)CCCC4)c2C1 (stereo not drawn) | -5.6% | 9.7 | 4.5% | · | · | -8.2%
Cc1c(NC(=O)COC(=O)c2ccccc2Cl)c(=O)n(-c2ccccc2)n1C | 0.8% | 0.0 | -5.4% | 15.0 | 3.4% | ·
CCOC(=O)c1[nH]c2ccc(OC)cc2c1NC(=O)CN1CCSCC1 | -19.6% | 1.7 | ? | 47.9 | 7.3% | 12.6µM*
Fc1cc(NCc2ccccc2)nc(NCc2ccccc2)n1 | 8.8% | -4.3 | ? | -1.8 | 7.8% | 0.7%
O=C(CCCOc1ccccc1)Nc1nccs1 | 4.5% | -4.1 | 3.5% | -57.3* | 2.4% | 0.3%
CCOC(=O)C1(CC2CC2)CCN(Cc2ccc(C(=O)OC)cc2)CC1 | -1.2% | -22.4 | ? | -120.3* | 7.7% | 2.0%
Cn1nc(-c2ccccc2)cc1NC(=O)Nc1ccccc1F | -27.4% | 10.6 | ? | 2.8 | 7.1% | ·
COc1cccc2cc(C(=O)OCC(=O)NC3CCCC(C)C3C)c(=O)oc12 (stereo not drawn) | -2.9% | 81.6* | 6.2% | -8.8 | 10.1% | ·
O=C(c1cnc(N2CCN(c3ncccn3)CC2)c2ccccc12)N1CCN(c2ncccn2)CC1 | -16.0% | 0.2 | -24.2% | 273.4 | -13.2% | -6.9%
O=C(Nc1ccc([N+](=O)[O-])cc1)c1ccccc1 | -2.5% | -13.7 | 20.0% | 6.8 | 27.3% | ·
Cc1cc(NCCCN)nc(-c2ccccc2O)n1 | -15.5% | -6.1 | 10µM* | -23.3 | -4.9% | -13.4%
CCc1sc(Nc2cccc(C)c2C)nc1-c1cc2cccc(OC)c2oc1=O | 4.7% | 10.9 | 0.9% | · | · | -1.9%
SMILES | GLP1R cytotox | D3 ag | GLP1R inv ag | D3 antag | GLP1R ag | ClpP mod
CC1(C)S[C@@H]2[C@H](NC(=O)C(C(=O)Oc3ccc4c(c3)CCC4)c3ccccc3)C(=O)N2[C@H]1C(=O)O (stereo partly drawn) | · | -11.1 | · | · | -5.6% | ·
CCCCCCCCC#Cc1nc(C)ccc1OC | -1.2% | 64.5* | ? | 14.8 | 3.9% | -9.3%
Cc1noc(C)c1S(=O)(=O)N(C)C[C@H]1OCc2cnnn2CCCC(=O)N([C@H](C)CO)C[C@H]1C | -6.5% | -8.6 | 6.8% | -1.9 | -2.1% | 1.6%
CN(C)C(CNC(=O)Nc1cccc(Cl)c1)c1cccnc1 (stereo not drawn) | -7.0% | -4.0 | 3.2% | -52.5* | -11.5% | 2.1%
COc1ccc(-c2cc3nc(C)cc(N4CC(C)CC(C)C4)n3n2)cc1 (stereo not drawn) | 23.0% | 16.4 | 0.2% | -4.8 | 7.6% | 39.8µM*
Cc1cc(NC(=O)c2cccc(S(=O)(=O)N3CCCCCC3)c2)n(-c2ccccn2)n1 | 1.1% | -7.4 | 2.3% | -54.9* | 1.5% | -27.0%
O=C1CC(N(CCc2ccccc2)C(=S)Nc2cc(Cl)ccc2Cl)C(=O)N1c1c(Cl)cccc1Cl (stereo not drawn) | -7.3% | 0.9 | 4.47µM* | 2.0 | -5.8% | 0.2%
O=C(CCCSc1nc(-c2ccco2)cc(C(F)(F)F)n1)Nc1ccc2c(c1)OCO2 | -4.1% | 3.0 | 10µM* | 5.5 | 4.2% | -2.7%
Clc1cccc(-n2cc(-c3ccccc3)c3c(N4CCCCC4)ncnc32)c1 | 9.3% | 1.9 | 2.2% | · | · | ?
CCC(NC(=O)Nc1cc(Cl)ccc1OC)c1c(-n2cccc2)sc2c1CCN(C)C2 (stereo not drawn) | -6.7% | -17.3 | ? | · | · | -5.2%
CC(=O)c1ccc(NC(=O)CN2CCC(C(=O)c3ccc(F)cc3)CC2)cc1 | -14.9% | -15.8 | -21.5% | ? | 2.2% | -0.7%
CC(C)(C)n1ncc2c(=O)n(CC(=O)NCc3ccccc3)cnc21 | ? | -6.1 | 4.47µM* | -21.9 | -14.2% | 0.1%
CCOc1ccc(NC(=O)c2cc3sc(Cl)cc3n2CC)cc1 | 7.6% | 1.6 | -5.9% | · | · | -2.5%
C=CCn1c(=NC(=O)c2ccco2)sc2cc(C(=O)OC)ccc21 | 24.7% | 4.0 | 8.3% | 0.2 | 1.5% | 22.4µM*
